Assay outcomes (PubChem BioAssay)
The list is not random: actives were taken first. Their share in the collection is about 10%.
Six1-Eya2 blk = inhibitors of human Six1/Eya2 interaction; 360,000 tested, 0.56% active; AID 651725; activity change, % (test concentration not listed); AlphaScreen GST-Six1/His-Eya2 binding, biochemical; active compounds read low; in the data active = activity change below about -65%; inconclusive = mostly about -30% to -63%; also: % is scaled to controls: 0 for no effect and ±100 for the full control effect
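Homogeneous AlphaScreen proximity assay pairing GST-Six1 with His-tagged Eya2 (added as 5X mix: 250 nM and 500 nM) in 50 mM Tris pH 8.0, 300 mM NaCl, 1 mM TCEP. Glutathione donor and nickel acceptor beads; 1 h, 37 °C, dark.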
CtBP-E1A blk = inhibitors of CtBP/E1A interaction; AlphaScreen GST-E1A/His-CtBP binding, 1536-well; active compounds read low; activity change, % (concentration not given with the values); 340,000 tested, 0.49% active; AID 651724; in the data active = activity change below about -65%; inconclusive = mostly about -30% to -63%; also: % is scaled to controls: 0 for no effect and ±100 for the full control effect
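Steps: dispense buffer (Tris pH 8.0, NaCl 300 mM, TCEP 1 mM, BSA, Tween 20); add 5X protein mix (GST-E1A, His-CtBP, 125 nM each); pin 23 nL compound; 2 h at 37 °C, dark; add 5X beads (50 ug/mL); 1 h; read.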
G9a block = G9a (human) methyltransferase inhibition | Q96KQ7 | G9a H3K9 monomethylation, AlphaScreen, 2 h | Potency, µM (highest dose often 102 µM), for the others: at the top dose activity, negative = inhibition, usual class: inhibitors | 350,000 tested, 8.8% active | AID 504332; also: potency is read from the fitted curve at half-maximal effect; % is scaled to controls: 0 for no effect and ±100 for the full control effect; nearly all actives have a fitted effect of over 75% in size
Target sequence (Q96KQ7 913-1193 limits assumed): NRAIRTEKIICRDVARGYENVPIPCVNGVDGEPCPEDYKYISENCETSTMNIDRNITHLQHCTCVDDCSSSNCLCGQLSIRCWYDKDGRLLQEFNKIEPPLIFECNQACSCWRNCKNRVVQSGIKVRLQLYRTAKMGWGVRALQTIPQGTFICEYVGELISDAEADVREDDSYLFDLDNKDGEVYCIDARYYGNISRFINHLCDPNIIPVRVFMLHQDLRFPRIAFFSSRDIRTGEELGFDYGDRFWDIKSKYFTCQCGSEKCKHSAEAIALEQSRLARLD
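Step 1: enzyme (final 20 nM) with compound, 15 min RT. Step 2: substrate peptide 500 nM and SAM 20 uM, 2 h RT. Step 3: anti-H3K9me1 antibody and AlphaScreen beads, 10 min, then plate read.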
HP1b binding inh = HP1-beta chromodomain-methylated histone interaction inhibition; AlphaScreen HP1-beta / biotin-H3K9me3 peptide binding; Potency, µM (highest dose often 114 µM), for the others: at the highest dose activity change, negative = inhibition, usual class: inhibitors; 390,000 tested, 0.56% active; AID 540317; also: potency is read from the fitted curve at half-maximal effect; nearly all actives have a fitted effect of over 70% in size
Target sequence (P83916 whole entry, looked up): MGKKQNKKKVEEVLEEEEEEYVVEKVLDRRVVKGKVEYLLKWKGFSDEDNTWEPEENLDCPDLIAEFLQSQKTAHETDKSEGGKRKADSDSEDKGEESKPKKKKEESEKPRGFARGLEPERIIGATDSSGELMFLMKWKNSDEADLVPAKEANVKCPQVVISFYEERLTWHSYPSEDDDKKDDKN
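Compound inhibition of the preformed complex between 50 nM HP1-beta and 50 nM biotinylated H3K9me3 peptide was read by AlphaScreen. Buffer was PBS pH 7.4 with 0.01% Tween-20. Incubations ran 30 min at room temperature, with 10 ug/mL donor/acceptor beads.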
BAZ2B block = inhibitors of human BAZ2B bromodomain. Q9UIF8. AlphaScreen BAZ2B-H3K14Ac peptide displacement. Potency, µM (titrated, usually from 114 µM), for the others: at the highest dose activity change, negative = inhibition, most hits filed as inhibitors. 360,000 tested, 4.4% active. AID 504333; also: potency is read from the fitted curve at half-maximal effect; % is scaled to controls: 0 for no effect and ±100 for the full control effect; nearly all actives have a fitted effect of over 60% in size
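Compounds, titrated to a top concentration of 110 uM, were incubated 30 min at room temperature with preformed BAZ2B/acetyl-K14 H3 peptide complex (50 nM each). Proximity signal was measured by AlphaScreen after 20 min with beads.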
JMJD2A Tudor inh = JMJD2A Tudor domain (human) inhibition; 390,000 tested, 4.4% active; AID 504339; O75164; AlphaScreen JMJD2A-Tudor / H3K4me3 peptide binding; Potency, µM (top dose mostly 114 µM), for the others: at the top dose activity change, negative = inhibition, actives largely listed as inhibitors; also: potency is read from the fitted curve at half-maximal effect; % is scaled to controls: 0 for no effect and ±100 for the full control effect; nearly all actives have a fitted effect of over 50% in size
Starred values were filed as active, the others as inactive; ? = inconclusive; · = no result shown; [ ] = dose if it differs, or a comment. Unless noted, calls follow the shape of the dose curve; as a rule, active = well fitted inhibition curve with a large enough effect; inconclusive = small, poorly fitted or top-dose-only effect; inactive = no such curve, though single readings can be large or run the other way.

SMILES	Six1-Eya2 blk	CtBP-E1A blk	G9a block	HP1b binding inh	BAZ2B block	JMJD2A Tudor inh
CC(C)(CO)NC(=O)c1ccc2c(c1)C(=O)c1ccccc1-2	-10.0	-10.1	14.2%	5.0%	-16.3%	-9.8%
COc1ccc(CCCc2nnc(SCC(=O)Nc3ccc(F)cc3)o2)cc1C	·	·	?	25.9%	3.0%	-12.1%
Cc1nn(-c2ccc(F)cc2)c(-n2cccc2)c1C(=O)NCCCN1CCN(c2cccc(Cl)c2)CC1	·	·	?	-7.8%	?	?
COC(=O)c1cc(S(=O)(=O)N2CCN(Cc3ccccc3)CC2)cn1C	-1.8	0.0	14.2%	38.6%	3.1%	-2.8%
CN(C)c1ccc(P(=O)(OC2CCCCC2)C(O)c2cccnc2)cc1 (stereo unspecified)	-1.2	0.5	13.5%	35.5%	-13.0%	-12.0%
Cc1oc(-c2ccc(Cl)cc2)nc1CS(=O)CC(=O)NCc1ccc(Cl)cc1 (stereo unspecified)	·	·	-30.0%[59 µM]	50.4%	-21.6%	-4.7%
COc1ccccc1OCC(=O)N1CCN(S(=O)(=O)c2ccc(Cl)cc2)CC1	0.8	-4.9	44.7µM*	24.8%	8.8%	3.4%
Cn1c(=O)c(-c2cc(Br)ccc2N)nc2ccccc21	-27.4	-20.1	50.1µM*	-19.7%	-16.7%	?
C#CCOCCOCCOCCNc1nc(N2CCN(C(=O)CCCCCCCCCCNC(=O)[C@H](CCCCN)n3cc(CCCC(=O)O)nn3)CC2)nc(N2CCN(C(=O)CCCCCCCCCCNC(=O)[C@H](CCCN=C(N)N)n3cc(C[C@@H](C)CC)nn3)CC2)n1	-17.7	-17.9	7.8%[2.33 µM]	-22.9%	50.1µM*	56.2µM*
Cn1nccc1NC(=O)c1nccnc1C(=O)O	3.3	·	39.8µM*	21.7%	?	-2.9%
CN1CCc2nc3sc(C(=O)Nc4ccccc4C(F)(F)F)c(N)c3cc2C1	·	·	12.6µM*	13.9%	?	?
c1csc(-c2nc(NCC3CCCO3)c3ccccc3n2)c1 (stereo unspecified)	-3.0	-9.8	15.3%	35.1%	3.8%	-17.0%
CCN1CCCC1CNC(=O)c1ccc(N2CCOCC2)c(NS(=O)(=O)c2ccc(OC)cc2)c1 (stereo unspecified)	-1.0	·	50.1µM*	29.9%	-16.3%	-17.2%
COc1ccc(-c2cc(C(=O)NNC(=S)NC(=O)c3c(-c4ccccc4)noc3C)[nH]n2)cc1	-14.3	-11.5	44.7µM*	22.1%	-20.1%	-15.6%
COc1ccc(-c2nc(CN3CCN(C(=O)c4ccco4)CC3)c(C)o2)cc1OC	-1.5	·	56.2µM*	19.4%	13.7%[57.1 µM]	-18.7%
O=C(c1cc(C2CC2)nn1-c1ccccc1)N1CCN(c2ccccc2O)CC1	-18.0	-0.9	·	7.6%	·	-34.2%
Cn1ncc(Br)c1C(=O)N1CCCCCC1	7.9	-7.9	31.6µM*	13.2%	4.4%	-2.0%
CCOc1ccccc1NC(=O)CSc1cc(=O)n(CC)c2ccccc12	·	·	?	42.1%	17.1%	-13.8%
O=C1c2ccccc2NC(c2cccc([N+](=O)[O-])c2)N1CCc1ccccc1 (stereo unspecified)	-15.4	-10.0	44.7µM*	-12.5%	?	?
Cc1cccc2nc(-c3ccco3)c(Nc3ccccc3)n12	-12.2	·	?	-3.8%	39.8µM*	?
COc1cccc(/C=C2\SC(=S)N(C(Cc3ccccc3)C(=O)O)C2=O)c1 (stereo unspecified)	7.8	1.3	44.7µM*	40.9%	?	-34.3%
COCCN(C(=O)CSc1nnc(-c2ccc(C)c(C)c2)o1)c1c(N)n(CC(C)C)c(=O)[nH]c1=O	4.4	-4.1	79.4µM*	-2.8%	-3.0%	-11.1%
Cc1cc(C)c(/C=C/c2onc(C)c2S(=O)(=O)N2CCC(C(=O)N3CCN(c4ccccc4)CC3)CC2)c(C)c1	·	·	-32.3%[59 µM]	5.4%[57 µM]	-17.4%	22.4µM*
COc1cc(Cl)c(C)cc1NC(=O)CCn1c(=O)c2cccn2c2cccnc21	·	·	10.3%[59 µM]	31.3%	-3.0%	-7.7%
Cc1[nH]c2ccccc2c1CCN(Cc1cccnc1)C(=S)Nc1ccc(F)cc1	-14.0	-0.2	?	-7.5%	·	?
COc1cccc(CN2CCN(Cc3cc4ccccc4[nH]3)CC2CCO)c1 (stereo unspecified)	-0.7	·	-34.3%	9.4%	?	-25.2%
